Assay results: PubChem BioAssay AID1619 (SRMLSC, 2009)
Among all 220,000 compounds or so, about 830 (0.38%) were called active.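 Rule for the calls: active = compound inhibiting the enzyme by more than half at any dose during confirmatory dose-response retesting; inconclusive = strong single-dose inhibitors picked by rank but not retested; inactive = the rest.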 These entries were drawn from the full list. Results with a measured potency or affinity are listed apart.

biological target: Leucine aminopeptidase (Plasmodium falciparum (isolate 3D7)) (UniProt Q8IL11); assay: P. falciparum M17LAP inhibitors, primary screen, biochemical, fluorogenic H-Leu-NHMec substrate, 1536-well (AID 1619); conditions: recombinant M17LAP, H-Leu-NHMec fluorogenic kinetic assay; at 30 µM; active compounds read high;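 note: plate controls were full reaction with DMSO carrier for no effect and no enzyme background for full effect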
Sequence (Q8IL11 whole entry, looked up): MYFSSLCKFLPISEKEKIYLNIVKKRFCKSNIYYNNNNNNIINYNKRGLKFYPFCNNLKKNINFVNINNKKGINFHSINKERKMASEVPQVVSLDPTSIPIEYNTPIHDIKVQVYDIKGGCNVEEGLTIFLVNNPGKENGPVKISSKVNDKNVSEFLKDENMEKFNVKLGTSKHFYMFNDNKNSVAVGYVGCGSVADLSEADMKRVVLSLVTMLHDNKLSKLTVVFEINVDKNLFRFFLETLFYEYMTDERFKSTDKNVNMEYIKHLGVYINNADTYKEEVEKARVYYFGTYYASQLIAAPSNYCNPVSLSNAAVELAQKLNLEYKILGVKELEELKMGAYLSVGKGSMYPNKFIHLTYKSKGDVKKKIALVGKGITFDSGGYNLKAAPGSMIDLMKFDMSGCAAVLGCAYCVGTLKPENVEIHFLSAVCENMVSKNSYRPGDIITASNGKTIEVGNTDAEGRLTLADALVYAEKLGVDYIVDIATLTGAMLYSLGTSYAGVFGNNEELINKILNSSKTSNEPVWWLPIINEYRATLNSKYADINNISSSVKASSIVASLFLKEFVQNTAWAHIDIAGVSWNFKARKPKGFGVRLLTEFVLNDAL

inhibition, inactive:
COc1ccc(Nc2nc3[nH]c(=O)cc(O)c3s2)cc1 23.2%
N#C/C(=C/c1cn(CC(=O)O)c2ccccc12)C(=O)Nc1ccccc1 10.1%
N#C/C(=C/c1cn(CC(=O)O)c2ccccc12)C(=O)NCc1ccccc1 21.3%
Cc1cc2cc(C)c3nnc(SCC(=O)Nc4ccc(S(=O)(=O)N5CCCCC5)cc4)n3c2cc1C -1.16%
O=C(CCN1C(=O)c2ccccc2C1=O)Nc1cccc(S(=O)(=O)NC2=NCCC2)c1 22.4%
CCOc1ccc(NC(=O)c2ccc(NCC(=O)N3CCCCCC3)cc2)cc1 -2.72%
COC(=O)c1ccc(C(=S)N2CCCCC2)cc1 3.47%
Cn1c(=O)c2c(nc(Br)n2Cc2ccccc2Cl)n(C)c1=O 0.26%
Cc1ncc([N+](=O)[O-])n1Cc1ccccc1F 10.8%
O=C(c1ccc([N+](=O)[O-])cc1)N1CCN(C(=O)c2ccco2)CC1 2.53%
O=C(c1ccco1)N1CCN(C(=O)c2ccccc2[N+](=O)[O-])CC1 4.98%
CC(=O)Nc1ccccc1NC(=O)C/C(C)=N/NC(=O)c1ccncc1 7.62%
N#C/C(=N\Nc1ccc(Cl)cc1)C(=O)c1ccsc1 4.01%
CCC(C)NC(=O)c1ccc2c(SCC(=O)O)c3c(nc2c1)CCCC3 (stereo not given) 25.2%
CC(C)CCNC(=O)c1ccc2c(SCC(=O)O)c3c(nc2c1)CCC3 7.01%
CCCCNC(=O)c1ccc2c(SCC(=O)O)c3c(nc2c1)CCCC3 45.8%
COc1cc(NC(=O)c2ccc3c(SCC(=O)O)c4c(nc3c2)CCCC4)cc(OC)c1OC 8.1%
O=C(Nc1ccc(Cl)cc1)c1cc(S(=O)(=O)N2CCOCC2)cs1 1.6%
Cc1ccc(C)c(S(=O)(=O)N2CCN(C(=O)c3cnccn3)CC2)c1 6.85%
CC1=NNC(=O)C1CCC(=O)N/N=C/c1ccc(Cl)cc1Cl (stereo not given) 11.1%
CC1=NNC(=O)C1CC(=O)N/N=C/c1sccc1C (stereo not given) 9.78%
O=C1CC(CC(=O)N/N=C/c2ccccc2[N+](=O)[O-])=NN1 56.8%
CC1=NNC(=O)C1CCC(=O)N/N=C/c1ccccc1 (stereo not given) -4.86%
CC1=NNC(=O)C1CCC(=O)N/N=C/c1ccc(C)cc1 (stereo not given) 5.32%
CC1=NNC(=O)C1CCC(=O)N/N=C/c1c(Cl)cccc1Cl (stereo not given) -1.12%
CCCCCC(=O)N/N=C/c1ccccc1[N+](=O)[O-] 36.9%
O=C(Cc1c(F)cccc1Cl)Nc1cc(S(=O)(=O)N2CCCCC2)ccc1N1CCOCC1 10.3%
COc1cccc(Nc2cc(C)nc3nc(C)nn23)c1 1.55%
Cc1cc(C)c(NC(=O)CCCOC(=O)C2=COCCO2)c(C)c1 12.3%
O=C(NCc1ccco1)C(c1ccccc1)N(Cc1cccnc1)C(=O)Cn1nnc2ccccc21 (stereo not given) 2.12%
CCOC(=O)N1CCC(NC(=O)c2cc(S(=O)(=O)N3CCOCC3)ccc2F)CC1 -2.28%
O=C(Nc1ccc(F)c(F)c1)c1cnc(-c2ccccc2)nc1-c1ccccc1 6.48%
COc1ccccc1NC(=S)NCCc1c[nH]c2ccccc12 1.87%
CC1(C)CC2CC(C)(CN2Cc2c(O)ccc3ccccc23)C1 (stereo not given) -1.68%
CC1C(=O)NN=C1C(=O)N/N=C/c1ccco1 (stereo not given) 5.8%
O=C(CCC(=O)N/N=C/c1ccco1)N/N=C/c1ccco1 6.28%
CCc1cc2cc(OC)ccc2nc1SCC(=O)NNC(=O)c1ccco1 -4.39%
COc1ccc(OC)c(NC(=O)CSc2nc3ccccc3cc2Cc2ccccc2)c1 -12.8%
COc1ccc2cc(C)c3nnc(SCC(=O)Nc4cc(OC)c(OC)cc4C(=O)O)n3c2c1 3.81%
CCOC(=O)CC(=O)CSc1nc2ccc(OC)cc2cc1C -7.77%
CC(C)CN(CC(C)C)S(=O)(=O)N1CCC(C(=O)NCc2ccc3c(c2)OCO3)CC1 -3.17%
Cc1ccc(-n2cccc2/C=C2/C(=N)N3C(=NC2=O)SN=C3S(C)(=O)=O)cc1 26.3%
N=C1/C(=C\c2ccc(-c3ccc(C(=O)O)cc3)o2)C(=O)N=C2SC=C(c3ccccc3)N12 23.3%
CC(C)S(=O)(=O)C1=NSC2=NC(=O)/C(=C\c3ccc(-c4cccc(C(=O)O)c4)o3)C(=N)N21 46.5%
CS(=O)(=O)C1=NSC2=NC(=O)/C(=C\c3ccc(-c4ccccc4)o3)C(=N)N21 55.5%
Cc1ccc(-n2nc(C)c3c2OC(N)=C(C#N)C3c2ccncc2)cc1 (stereo not given) 21.6%
Cc1cc(C(=O)NC2CCCCC2)on1 13.6%
O=C(COC(=O)c1cncc(Br)c1)NCc1ccccc1 -0.29%
C/C(=N/O)c1no[n+]([O-])c1/C(C)=N\O 4.25%
COC(=O)CSc1nc2cc(Cl)ccc2c(=O)n1C1CCCC1 -2.31%
Cc1c(N=C(N)/N=C(\N)Nc2ccc(Br)cc2)c(=O)n(-c2ccccc2)n1C -11.5%
CC1CCCCN1S(=O)(=O)c1ccc(N(C(=O)c2cnccn2)C(C(=O)NC2CCCCC2)c2cccs2)cc1 (stereo not given) -5%
CC(C)C(=O)c1cc2c(cc1NC(=O)c1cccs1)OCCO2 2.83%
CC(OC(=O)c1cc2c(ccc3ccccc32)oc1=O)c1nc2ccccc2s1 (stereo not given) -3.25%
Cc1cc(NCc2ccc3c(c2)OCO3)n2nc(C)nc2n1 -0.05%
COc1cccc(-c2nnn(CC(=O)Nc3ccc(C)cc3C)n2)c1OC -10%
COc1cccc(-c2nnn(CC(=O)NC3CCCC3)n2)c1OC 13.1%
CC(=O)c1cc(CN2CCN(CC=C(C)C)C(CCO)C2)cs1 (stereo not given) -1.16%
CC1(C)CC(C#N)(N2CCOCC2)CCO1 (stereo not given) -15.2%
COc1cccc2c(SCC(=O)N/N=C/c3ccccc3)cc(C)nc12 2.63%
COc1cccc2c(SCC(=O)N/N=C/c3ccc(O)cc3O)cc(C)nc12 16.9%
Cc1ccc2nc(C(O)C(O)c3nc4ccc(C)cc4[nH]3)[nH]c2c1 (stereo not given) 12.8%
COc1ccc(/C=N/NC(=O)c2[nH]c(C)c(C(=O)N/N=C/c3ccc(OC)cc3)c2C)cc1 -5.84%
Cc1[nH]c(C(=O)N/N=C/c2ccc(N(C)C)cc2)c(C)c1C(=O)N/N=C/c1ccc(N(C)C)cc1 -3.97%
O=C(N/N=C/c1cccs1)c1c[nH]c2ccccc12 19.5%
O=C(COc1ccc(C(=O)c2ccccc2)cc1)NCC(=O)Nc1ccccc1Br 0.07%
O=C1/C(=C/c2cccnc2)CCC/C1=C\c1cccnc1 12.8%
N#Cc1cc(-c2ccccc2)nn1-c1ccccc1 -15.3%
Cn1c(-c2ccccc2)n[nH]c1=S -6.39%
O=C(CN1C(=O)CSC1=O)Nc1ccc2c(c1)OCCO2 53.7%
O=C(Nc1nncs1)c1cccnc1Cl 26.3%
Cc1nnc(NC(=O)c2ccccc2Br)s1 -1.4%
O=C(Nc1ccccc1C(=O)Nc1nncs1)c1ccccc1 11.8%
CCOc1ccccc1C(=O)Nc1nncs1 -3.85%
CCCCc1nc2sc3c(c2c(=O)[nH]1)CCC3 -6.58%
COc1ccccc1C1SCCN1S(C)(=O)=O (stereo not given) -6.23%
COc1cccc(OCC(=O)O/N=C(\N)c2ccc(OC)c(OC)c2)c1 -15%
COc1ccc2oc(C)c(C(N)=O)c2c1 2.03%
CCOC(=O)CCC(=O)c1c(C)oc2ccc(OC)cc12 9.88%
O=C1NC[C@H](Cc2ccc(O)cc2)N(CCc2cccc3ccccc23)C1=O -2.35%
CCOC(=O)c1ccc(NC(=O)CN2C(=O)CCC2=O)cc1 -7.84%
CCOc1ccc(NC(=O)CN2C(=O)NC(CCSC)C2=O)cc1 (stereo not given) 27.7%
COc1ccc(NC(=O)CN2C(=O)CSC(C)C2=O)c(OC)c1 (stereo not given) 37.7%
O=C(CN1C(=O)C2CC=CCC2C1=O)Nc1ccc(S(=O)(=O)Nc2ncccn2)cc1 (stereo not given) 1.4%
COc1ccc(NC(=O)CN2C(=O)CSC2=O)cc1 30.1%
CCOc1ccc(N2C(=O)C3CCCN3C2=O)cc1 (stereo not given) -1.37%
CCOC(=O)c1ccc(NC(=O)CN2C(=O)CSC2=O)cc1 19%
CCOc1ccc(NC(=O)C2CCC(N3C(=O)C4CC=CCC4C3=O)CC2)cc1 (stereo not given) 48%
Cc1cccc(OCCSc2nncn2C)c1 -2.41%
O=C1c2ccccc2C(=O)N1CSc1nnc(Nc2ccccc2F)s1 4.65%
CN(C)c1oc(-c2ccccc2Cl)nc1S(=O)(=O)c1ccccc1 0.69%
Cc1cccc(C)c1NC(=S)N/N=C/c1ccccc1C(=O)O 7.19%
COc1cc(/C=C/C(=O)OCC(=O)Nc2ccccc2Cl)cc(OC)c1OC 7.2%
Cc1ccccc1C(=O)NC(CC(C)C)C(=O)OCC(=O)c1c(N)n(C)c(=O)n(C)c1=O (stereo not given) -1.49%
CC(C)(C)NC(=O)C(c1ccc(O)cc1)N(C(=O)CCC(=O)Nc1nccs1)c1ccc(F)cc1 (stereo not given) 13.2%
